Assay outcomes as filed in PubChem.
Compounds with a hit are over-represented: about 4% of the library has one in this group of screens.
MITF TRPM1 HTS = activators of MITF-driven TRPM1 promoter activity in SK-MEL-5 cells; SK-MEL-5 TRPM1-promoter luciferase, 24 h; % of positive control, neutral wells = 0; activation, % at 12.5 µM; 0.75% of 300,000 active; AID 588334;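 active = mean activation of at least 80% with every replicate also reaching 80%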
MITF TRPM1 inh = reduces MITF-dependent TRPM1 promoter luciferase signal; SK-MEL-5 TRPM1 promoter luciferase, 24 h; inhibition, % at 12.5 µM; 0.83% of 330,000 active;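 active = mean inhibition across replicates of 60% or more, whatever share of single replicates reaches that level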
PAX8 reporter = inhibitors of PAX8 transcriptional activity in RMG-I cells; RMG-I TPO-luciferase reporter, SteadyGlo, 24 h; inhibition, % at 12.6 µM; 1.2% of 360,000 active;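 active = mean replicate inhibition at least 60% with every replicate also reaching 60%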;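 also: luciferase light reporting Pax8 driven TPO promoter activity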
Wnt bcat act = activates Wnt/beta-catenin signaling in a reporter cell assay. 1.2% of 300,000 active. activation, % at 9.35 µM. activator, plate reader. AID 743398; in the data active = activation above about 30%, passing the limit was not always enough
esBAF inh = SWI/SNF esBAF complex inhibition | reporter increase, % at 12.5 µM | 2% of 350,000 active | mouse ES cells, Bmi1-luciferase knock-in reporter, 24 h; 100% = twice the neutral-well signal; in the data active = activation above about 40%;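 also: a rise in the Bmi1 reporter signal indicates esBAF inhibition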
EWS-Fli inh = blocks EWS/Fli oncoprotein-driven transcription. A673 NR0B1-luciferase reporter, viability-normalised. inhibition, % at 12.6 µM. 0.67% of 350,000 active;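 active = mean inhibition of at least 50% after viability correction, with every replicate also passing that limit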;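 also: firefly luciferase signal divided by Alamar Blue viability fluorescence both relative to DMSO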
A number is an active result; . = inactive; ? = inconclusive; / = not tested or not shown; ! = not confirmed by another sample.

SMILES	MITF TRPM1 HTS	MITF TRPM1 inh	PAX8 reporter	Wnt bcat act	esBAF inh	EWS-Fli inh
O=C1c2cccc3c(N4CCCCC4)ccc(c23)C(=O)N1CCO	.	.	.	53	72	/
CCc1sc(C(=O)Nc2ncccc2O)cc1C	.	.	.	?	.	/
Oc1ccc(CN2CCN(c3ccccc3)CC2)c2cccnc12	.	.	/	/	.	/
CC(/C=N/Nc1nc2ccccc2[nH]1)=C\c1ccccc1	.	.	.	53	/	.
C[C@@H]1CCCCO[C@H](CN(C)C)[C@H](C)CN([C@H](C)CO)C(=O)c2cc(NC(=O)Nc3ccc4c(c3)OCO4)ccc2O1	/	/	.	/	.	.
Cc1ccnc(NC(=O)C2COc3ccccc3O2)c1 (stereo not drawn)	88.0	.	.	57.6	/	.
C[C@@H]1CN([C@H](C)CO)C(=O)c2cc(NC(=O)c3ccncc3)ccc2O[C@H]1CN(C)Cc1ccccc1	/	/	.	/	.	.
O=C(O)C[C@@H]1C[C@@H]2c3cc(NC(=O)C4CCC4)ccc3O[C@@H]2[C@H](CO)O1	/	/	.	/	/	/
COCC(=O)N1[C@H](CO)[C@@H](c2ccccc2)C12CN(C(=O)NC1CCCC1)C2	/	/	/	/	/	.
Cc1cc(C(=O)Nc2cccc3c2O[C@H](CN(C)Cc2ccc(Oc4ccccc4)cc2)[C@@H](C)CN([C@H](C)CO)C3=O)n(C)n1	/	/	76	/	.	.
CCn1c(/C=C/Nc2ccccc2)[n+](CC)c2cc(Cl)c(Cl)cc21	.	?	.	.	/	69
S=C(Nc1ccc(Br)cc1Cl)N1CCCC1	84	.	.	.	?	/
CN(C)CCNC(=O)/C(=C/c1ccc(-c2ccc(Cl)cc2Cl)o1)NC(=O)c1ccccc1	.	94.9	.	/	/	/
COc1ccc(S(=O)(=O)N(C)C[C@H]2OCCCC[C@@H](C)Oc3ccc(NS(=O)(=O)c4c(C)noc4C)cc3C(=O)N([C@H](C)CO)C[C@H]2C)cc1	/	/	77	/	.	.
Cc1noc(C)c1NC(=O)N(C)C[C@H]1Oc2ccc(NC(=O)Cc3cn(C)c4ccccc34)cc2C(=O)N([C@@H](C)CO)C[C@@H]1C	/	/	/	/	.	.
CC(=O)c1ccc(NC(=O)COC(=O)C2CC3C=CC2C3)cc1 (stereo not drawn)	.	.	.	43	.	.
CCOc1ccc(NC2=CC(=O)C(=O)c3ccccc32)cc1	.	102.3	.	.	/	.
Cc1nc2sc(C(c3ccco3)N3CCN(c4ccccc4)CC3)c(O)n2n1 (stereo not drawn)	/	/	.	.	.	.
COc1cccc(-c2nc3sc4c(c3c(=O)[nH]2)CCCCC4)c1	114.3	.	.	/	/	/
CNc1cncc(-c2ccc(O)cc2)n1	/	/	.	.	.	.
Cc1cc(/C=C(\C#N)C(=O)NCc2ccco2)c(C)n1-c1cccnc1	.	.	.	.	/	.
CCN(C(=O)Nc1cccc(Cl)c1)c1ccccc1	.	.	.	.	.	.
COc1ccc(C(C)=O)cc1CSc1nc2ccccc2c(=O)n1-c1ccccc1	.	.	.	.	.	/
CNc1cncc(-c2cnn(CC(C)C)c2)n1	/	/	.	.	43	.
COc1cc(C(=O)Nc2ccc(C)cc2)c2ccccc2n1	.	.	.	.	.	54
SMILES	MITF TRPM1 HTS	MITF TRPM1 inh	PAX8 reporter	Wnt bcat act	esBAF inh	EWS-Fli inh
O=C(NC[C@H]1CC[C@H]2[C@H](CN2S(=O)(=O)c2ccccc2)O1)NC1CCCCC1	/	/	/	/	/	.
CCS(=O)(=O)N1CC2(C1)[C@@H](c1ccccc1)[C@@H](CO)N2CCC(F)(F)F	/	/	.	/	/	.
CC1=CC(C)(C)N2C(=O)C(=Nc3ccc(O)cc3)c3cccc1c32	.	78	.	?	/	.
C[C@@H]1CN([C@@H](C)CO)C(=O)c2cc(NS(=O)(=O)c3ccccc3)ccc2O[C@H]1CN(C)Cc1ccccc1	/	/	.	/	.	.
O=C(/C=C/c1ccccc1Cl)Nc1ccncc1	.	.	/	/	/	/
O=C(NCC[C@H]1CC[C@H](NS(=O)(=O)c2ccccc2)[C@@H](CO)O1)c1cc(Cl)cc(Cl)c1	/	/	.	/	.	.
Cc1cccc(NC(=O)Cn2nnc3ccccc32)c1	.	.	.	.	63	.
CCCCC(=O)Nc1ccccc1C(=O)OCC(=O)c1ccc2c(c1)OCCO2	.	.	.	.	/	/
COc1ccc2cc3cc(C(=O)NCCc4ccc(OC)c(OC)c4)oc3nc2c1	.	65.1	/	.	.	/
Cc1ccc2c(c1)-c1nc3ccccc3cc1C2=NC1CCCCC1	.	.	.	47	/	.
COC(=O)N1CCc2c(sc(NC(=O)C3COc4ccccc4O3)c2C(N)=O)C1 (stereo not drawn)	.	.	.	.	50	.
O=C(C[C@H]1CC[C@@H](NC(=O)c2ccc(F)cc2)[C@H](CO)O1)NCCc1ccccc1	/	/	.	/	.	.
CN(CC(=O)Nc1ccccc1Cl)C(=O)COC(=O)c1ccc(Cl)nc1	.	.	.	.	/	.
O=C(Cc1ccncc1)NCC[C@H]1CC[C@H](NC(=O)C2CCC2)[C@@H](CO)O1	/	/	.	/	.	.
O=C(Nc1cccc(F)c1)N1CCCCN2[C@H](CO)[C@@H](c3ccc(-c4ccccc4F)cc3)[C@H]2C1	/	/	94	/	/	.
Cc1cc(/C=C(/C#N)c2cccc(F)c2)c(C)n1-c1cccnc1	87.8	.	/	.	.	.
C[C@@H]1CN([C@@H](C)CO)C(=O)c2cc(NC(=O)Nc3ccc(F)cc3)ccc2O[C@@H](C)CCCCO[C@H]1CN(C)Cc1ccc(C(F)(F)F)cc1	/	/	84	/	.	.
O=C(Nc1nnc(-c2ccc(F)cc2)s1)c1ccco1	106.2	.	.	.	46.3	.
Cc1noc(C)c1S(=O)(=O)N(C)C[C@@H]1Oc2ccc(NS(=O)(=O)c3ccccc3)cc2C(=O)N([C@@H](C)CO)C[C@@H]1C	/	/	.	/	.	.
Cc1cccc(-c2nnc(NC(=O)c3ccco3)s2)c1	.	.	.	.	59.4	.
CCSc1nnc(NC(=O)c2cc3c(s2)CCCC3)s1	105	.	/	/	54	/
COc1cccc(/C=N/NC(=O)c2ccoc2C)c1	/	.	.	39.6	/	.
CC(C)NC(=O)[C@@]1(c2ccc([N+](=O)[O-])cc2)CC(=O)N(CC23CC4CC(CC(C4)C2)C3)[C@@H]1c1ccc(CO)cc1	/	/	.	/	/	.
C[C@H]1CN([C@@H](C)CO)C(=O)c2cccc(NC(=O)c3ccc(-c4nccs4)cc3)c2O[C@@H]1CN(C)S(=O)(=O)c1ccc(F)cc1	/	/	/	/	.	.
CC(C)NC(=O)N1CC2(C1)[C@H](c1ccccc1)[C@@H](CO)N2CCC(F)(F)F	/	/	.	/	/	.
SMILES	MITF TRPM1 HTS	MITF TRPM1 inh	PAX8 reporter	Wnt bcat act	esBAF inh	EWS-Fli inh
CC(C)OC(=O)c1ccc2nc3ccccc3nc2c1	.	.	.	42.7	.	.
COc1ccc2nc(NC(=O)Nc3ccccc3)sc2c1	.	.	.	56!	.	.
COCC(=O)Nc1ccc2c(c1)[C@H]1C[C@H](CC(=O)NCc3ccccc3)O[C@@H](CO)[C@H]1O2	/	/	.	/	.	.
COc1cccc(CNC(=O)C2Cc3ccccc3CN2C(C)=O)c1 (stereo not drawn)	.	.	.	.	.	.
S=C1Nc2ccccc2CS1	/	/	.	.	/	.
C[C@H]1CCCCO[C@@H](CN(C)C(=O)Nc2ccc(C(F)(F)F)cc2)[C@@H](C)CN([C@@H](C)CO)C(=O)c2cc(NC(=O)Nc3ccccc3)ccc2O1	/	/	.	/	.	.
CCN(CC(=O)Nc1c(F)cccc1F)C(=O)c1cc(S(=O)(=O)N(C)C)ccc1N1CCCC1	.	.	90	.	/	.
